# In the library only some 4.3% were active in any assay of this set; here they are far more common.
# GLP1R inv ag – qHTS of GLP-1 Receptor Inverse Agonists (Inhibition Mode); Potency, µM (titrated, usually from 38.3 µM), inactives show top-dose activity change, negative = inhibition, hits mostly inhibitors; 1.6% of 410,000 active; Glucagon-like peptide 1 receptor (Homo sapiens), P43220; HEK293 GLP-1R CRE-luciferase, luminescence, 24 h; GLP-1R form is constitutively active; also: potency is read from the fitted curve at half-maximal effect; % is scaled to controls: 0 for no effect and ±100 for the full control effect; nearly all actives have a fitted effect of over 55% in size
# Target sequence (P43220 whole entry, looked up): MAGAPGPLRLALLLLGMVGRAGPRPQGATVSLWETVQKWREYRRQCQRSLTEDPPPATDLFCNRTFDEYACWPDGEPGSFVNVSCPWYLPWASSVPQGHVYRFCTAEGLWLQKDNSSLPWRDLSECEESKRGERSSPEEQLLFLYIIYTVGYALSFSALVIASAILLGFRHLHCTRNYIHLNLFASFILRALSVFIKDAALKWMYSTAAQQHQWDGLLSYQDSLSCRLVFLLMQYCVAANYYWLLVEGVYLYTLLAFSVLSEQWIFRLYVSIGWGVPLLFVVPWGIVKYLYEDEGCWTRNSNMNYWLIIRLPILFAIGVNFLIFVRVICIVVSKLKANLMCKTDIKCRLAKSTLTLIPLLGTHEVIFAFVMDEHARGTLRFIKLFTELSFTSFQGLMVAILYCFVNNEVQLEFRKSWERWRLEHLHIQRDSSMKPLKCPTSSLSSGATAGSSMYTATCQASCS
#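 Stable HEK293 clone (constitutively active GLP-1R + cAMP-response luciferase); 200 cells/uL plated, 12 h pre-culture, compound 24 hr, 37 deg C/5% CO2; detection reagent 12 min RT; luminescence.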
# GLP-1R agonist – qHTS of GLP-1 Receptor Agonists | Potency, µM (top dose mostly 45.6 µM), inactives show top-dose activation, most hits filed as activators | Glucagon-like peptide 1 receptor (Homo sapiens), P43220 | HEK293 GLP-1R CRE-luciferase, luminescence, 4-6 h; cells express a hypersensitive GLP-1R form | 0.007% of 380,000 active; also: potency is read from the fitted curve at half-maximal effect; % of control where 0% means no effect
# DRD3 antagonist – qHTS of D3 Dopamine Receptor Antagonist: qHTS; D(3) dopamine receptor (Homo sapiens), P35462; D3R cells, DiscoveRx beta-arrestin luminescence, antagonist mode; active compounds read low; max response, negative = inhibition, %; 2.5% of 360,000 active; AID 652054, 2013; in the data active = max response below about -50%; inconclusive = no clear call, values can overlap the other calls; also: % is scaled to controls: 0 for no effect and ±100 for the full control effect
#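 Cells plated overnight at 1500 cells/well, then exposed to library compounds with dopamine controls for 90 minutes at 37 degrees C. DiscoveRx reagent added for 30–60 minutes at room temperature; luminescence read, quantitative HTS format.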
# DRD3 agonist – qHTS of D3 Dopamine Receptor Agonist: qHTS. D(3) dopamine receptor (Homo sapiens), P35462. D3R DiscoveRx beta-arrestin cells, luminescence, 90 min. max activation, %. 0.58% of 410,000 active. AID 652048, 2013; in the data active = max activation above about 30%; also: 0% is about no effect
#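 Agonist-mode cell screen: cells plated at 1500/well and incubated overnight at 37 °C, then exposed to library compounds for 90 min at 37 °C. Detection reagent was added for 30–60 min at room temperature, and luminescence was read.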
# Active calls of the source: *; ? = inconclusive; / = no result given; [ ] = remark or other dose. Unless noted, calls follow the shape of the dose curve; as a rule, active = well fitted curve in the direction sought with a large enough effect; inconclusive = small, poorly fitted or top-dose-only effect, or another doubt; inactive = no such curve, though single readings can be large; an effect the other way counts as inactive or inconclusive.
SMILES,GLP1R inv ag,GLP-1R agonist,DRD3 antagonist,DRD3 agonist
Cc1c(Cl)cccc1NC(=O)CCN1CCCCC1,-46%,-5%,-58*,-4
Cc1nccn1CC(O)COc1ccc([N+](=O)[O-])cc1 (centres undefined),?,9%,-4,4
COC(=O)Cc1c(C)c2ccc(O)c(CN3CCCC(C)C3)c2oc1=O (centres undefined),0%,-2%,-54*,-8
CCCN(CCC)CCCNC(=O)c1cc2c(-c3ccc(OC)c(OC)c3)nn(C)c2s1,?,21%,-92*,-15
COc1cccc(C(=O)NC2CC3CCCC(C2)N3CC(=O)Nc2ccccc2C(F)(F)F)c1 (centres undefined),2.2µM*,8%,-15,-11
CCOC(=O)N1CCN(C(=O)COC(=O)CSc2ccc([N+](=O)[O-])cc2)CC1,2%,0%,-52*,2
CCN1CCN(c2ncnc3scc(-c4ccc(C)cc4)c23)CC1,?,-7%,-92*,-7
CSc1nsc(/C=C/Nc2ccc(O)cc2C)c1C#N,13%,-3%,-55*,-3
Cc1noc(C)c1CCC(=O)NC1CCCN(Cc2ccc(CC(C)C)cc2)C1 (centres undefined),10µM*,-4%,8,-6
COc1ccc(CNC(=O)C(C)OC(=O)c2cccn2C)cc1 (centres undefined),-11%,3%,-25,1
N#Cc1ccc(C23CC4CC(CC(C4)C2)C3)[nH]c1=O,-9%,-7%,2,1
Cc1ccc2cc3cc(C(=O)NCCCN4CCc5ccccc5C4)oc3nc2c1,?,4%,-55*,-12
CCOc1ccc(NC(=O)NCc2ccc3c(c2)CCN3C(C)=O)cc1,29%,/,/,-19
O=S1(=O)c2ccc(Br)cc2N2CCC[C@H]2CN1Cc1ccccc1,4µM*,13%,-12,-36
C=CCc1ccc(OCC(O)CO)c(OC)c1 (centres undefined),-5%,1%,0,-10
CCOc1ccc(-c2c(C(=O)N/N=C/c3ccc(C)s3)nnn2-c2nonc2N)cc1,11µM*,-2%,-14,0
CCN(CC)c1nc2ccccc2n(Cc2cccc(OC)c2)c1=O,3.5µM*,18%,-12,-6
C=CCn1c(CCNC(=O)c2ccco2)nc2ccccc21,11%,1%,-74*,-27
CCC(C)NC(=O)c1cc(C)no1 (centres undefined),11%,-13%,-64*,-9
COc1cccc(OCc2cc(=O)n3cc(C)sc3n2)c1,1%,1%,/,-4
Cc1occc1C(=O)N1CCN(c2ccc(Cl)cc2)CC1,12%,2%,18,6
CCOC(=O)c1[nH]c2c(c1Cc1ccccc1)C(=O)CC(c1ccc(C(C)(C)C)cc1)C2 (centres undefined),11µM*,/,/,-5
CC(=O)Nc1ccc(C(=O)CSc2cc(C)c3cccc(C)c3n2)cc1,-8%,0%,14,41*
CCN1CCCC1CN(Cc1cc2ccc(C)cc2[nH]c1=O)C(=S)Nc1ccccc1C(=O)OC (centres undefined),-6%,7%,-65*,-11
Cc1cc(N2CCN(C)CC2)nc(-c2ccccc2O)n1,4µM*,15%,-28,-10
SMILES,GLP1R inv ag,GLP-1R agonist,DRD3 antagonist,DRD3 agonist
CCc1ccc(NC(=O)Cc2cn(C)c3ccccc23)cc1,10µM*,10%,-3,-4
CN1CCOc2cc(S(=O)(=O)NCc3ccc(S(N)(=O)=O)cc3)ccc21,23%,-14%,-3,-4
O=C(CSc1nccn1C1CCCC1)Nc1ccccc1,18%,/,/,-3
Cc1c(C(=O)N(C)C)sc2c1c(=O)n(-c1ccc(Cl)cc1)c(=O)n2CC(=O)C(C)(C)C,6%,/,/,8
Cc1cc(C)c2oc(C(=O)Nc3c(C(=O)c4ccccc4)oc4ccccc34)cc(=O)c2c1,14%,/,/,1
CCc1nc2ccc(C(=O)NC3CCN(Cc4ccccc4)CC3)cn2c1N(C)Cc1ccc(N(C)C)cc1,?,-5%,-63*,-22
Cn1c(COc2ccc(Br)cc2)nnc1SC1CCc2ccccc2C1=O (centres undefined),?,-13%,-57*,-3
Cc1ccc(NC(=O)Cn2nnc(C(=O)NCc3ccc4c(c3)OCO4)c2N)cc1Cl,-13%,/,/,-3
COc1ccc(CCn2c(SCCN3CCCCC3)nc3ccccc3c2=O)cc1OC,?,4%,-103*,-3
Cc1ccc(NC(=O)NC(C)c2c(-n3cccc3)sc(C)c2C)cc1F (centres undefined),?,/,/,2
CCCCCSc1nc2sc3c(c2c(=O)n1-c1ccccc1)CCN(C(C)=O)C3,16%,3%,/,1
CCCC(=O)O[C@]1(C(=O)COC(=O)CC)[C@@H](C)C[C@H]2[C@@H]3CCC4=CC(=O)C=C[C@@]4(C)[C@@]3(F)[C@H](O)C[C@@]21C,/,-4%,/,/
COc1ccc(C(=O)c2[nH]c(N)c(C(N)=O)c2-c2ccc(OC)c(OC)c2)cc1,14%,10%,14,7
COc1ccccc1NS(=O)(=O)c1cccc(NC(=O)Nc2ccccc2)c1,5.6µM*,-10%,8,3
COc1ccc(C(=O)CCN2CCN(c3ccccc3OC)CC2)cc1,22%,0%,-83*,-21
Cc1ccnc(NC(=O)c2cccc(OC(F)F)c2)n1,16%,14%,4,1
COC(=O)c1cc(OC)c(OC)cc1NC(=S)Nc1cccc(Cl)c1,6%,1%,-66*,-9
COc1cc(C=C(C(C)=O)C(C)=O)ccc1O,-2%,1%,0,-1
Cc1ccc2c(c1)c1c(n2CC(O)Cn2ccnc2C)C(=O)CCC1 (centres undefined),?,-3%,0,-1
Oc1ccccc1C1Nc2cccc3cccc(c23)N1,26%,-34%,-7,2
O=C(Nc1ccc(Cl)c(Cl)c1)C1CCN(C(=O)c2ccco2)CC1,?,3%,-81*,-13
CC1=C(C(=O)OCc2ccc3c(c2)OCO3)C(c2ccccc2)NC(=O)N1 (centres undefined),3.2µM*,-1%,-27,15
O=C1OC2(c3ccc(O)cc3Oc3cc(O)ccc32)c2ccccc21,/,5%,/,30*
O=C(CSc1nnc(CNc2ccc(F)cc2)o1)c1ccccc1,?,4%,-23,-6
COc1ccc(N2CC(C)Cn3c2nc2c3c(=O)n(CCN3CCOCC3)c(=O)n2C)cc1 (centres undefined),6%,1%,6,7

# Assay outcomes: PubChem, National Center for Advancing Translational Sciences (NCATS)
